MCF10A rereplic: induces DNA re-replication in MCF 10a normal breast cells; MCF 10A DNA re-replication, Hoechst nuclear intensity, 48 h; Potency, µM (series often up to 46.1 µM), for the others: at the highest dose activity, positive = re-replication, actives largely listed as activators; hit rate 2.9% among 350,000; AID 624296; note: % of control where 0% means no effect; nearly all actives have a fitted effect of over 50% in size
KB-3-1 cytotox: KB-3-1 parental cell cytotoxicity; hit rate 1.4% among 400,000; KB-3-1 viability, CellTiter-Glo ATP luminescence, 72 h; Potency, µM (titrated, usually from 46.1 µM), actives largely listed as cytotoxic; note: % is set by controls: 0 for no effect and ±100 for the full control effect; nearly all actives have a fitted effect of over 60% in size
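Using CellTiter-Glo luminescence, growth of non-resistant KB-3-1 adenocarcinoma cells is assessed 72 h after pin-tool compound addition at 37 °C. Normalized responses across the concentration series yield fitted curves.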
KB-V1 cytotox: KB-V1 MDR subline cytotoxicity; hit rate 3.4% among 400,000; KB-V1 MDR cells viability, CellTiter-Glo, 72 h; AID 1347076; Potency, µM (series often up to 46.1 µM), actives largely listed as cytotoxic; note: % is set by controls: 0 for no effect and ±100 for the full control effect; nearly all actives have a fitted effect of over 60% in size
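In this primary screen, KB-V1 cells overexpressing P-gp are incubated with library compounds (lowest to highest concentration) for 72 h at 37 degrees C before a luminescent ATP viability read.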
SW480 rereplic: DNA re-replication induction in SW480 cells; SW480 DNA re-replication, Hoechst DNA content imaging, 48 h; Potency, µM (top dose mostly 46.1 µM), without a hit: at the highest dose re-replication activation, usual class: activators; hit rate 1.8% among 340,000; AID 624297; note: % of control where 0% means no effect; nearly all actives have a fitted effect of over 55% in size
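Treated cells incubate 48 hr (37 C, 5% CO2), are stained 40 min with Hoechst, and nuclear fluorescence is enumerated; a rise in nuclei with high DNA signal marks re-replication.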
PINK1 expr mod: PINK1 expression modulation. PINK1 immunofluorescence, high-content cytometry, 24 h. hit rate 0.2% among 410,000. Potency, µM (titrated, usually from 76.6 µM), inactives show at the top dose activation (PINK1 increase), actives largely listed as activators; active = well fitted activation curve with a large enough effect; inconclusive = small, poorly fitted or top-dose-only effect; cell line not stated here; note: % of control where 0% means no effect; nearly all actives have a fitted effect of over 65% in size
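PINK1 protein, normally rapidly degraded, was detected by immunofluorescence after 24 hour compound treatment of a stable cell line. Titration data (5 concentrations) came from laser-scanning cytometry, with CCCP-treated wells as controls.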
ALOX12 inh: inhibitors of human 12S-lipoxygenase ALOX12; P18054; purified 12hLO, xylenol orange hydroperoxide absorbance; Potency, µM (doses to about 108 µM), without a hit: at the top dose activity change, negative = inhibition, hits mostly inhibitors; hit rate 1.1% among 580,000; note: % is set by controls: 0 for no effect and ±100 for the full control effect
Target sequence (P18054 whole entry, looked up): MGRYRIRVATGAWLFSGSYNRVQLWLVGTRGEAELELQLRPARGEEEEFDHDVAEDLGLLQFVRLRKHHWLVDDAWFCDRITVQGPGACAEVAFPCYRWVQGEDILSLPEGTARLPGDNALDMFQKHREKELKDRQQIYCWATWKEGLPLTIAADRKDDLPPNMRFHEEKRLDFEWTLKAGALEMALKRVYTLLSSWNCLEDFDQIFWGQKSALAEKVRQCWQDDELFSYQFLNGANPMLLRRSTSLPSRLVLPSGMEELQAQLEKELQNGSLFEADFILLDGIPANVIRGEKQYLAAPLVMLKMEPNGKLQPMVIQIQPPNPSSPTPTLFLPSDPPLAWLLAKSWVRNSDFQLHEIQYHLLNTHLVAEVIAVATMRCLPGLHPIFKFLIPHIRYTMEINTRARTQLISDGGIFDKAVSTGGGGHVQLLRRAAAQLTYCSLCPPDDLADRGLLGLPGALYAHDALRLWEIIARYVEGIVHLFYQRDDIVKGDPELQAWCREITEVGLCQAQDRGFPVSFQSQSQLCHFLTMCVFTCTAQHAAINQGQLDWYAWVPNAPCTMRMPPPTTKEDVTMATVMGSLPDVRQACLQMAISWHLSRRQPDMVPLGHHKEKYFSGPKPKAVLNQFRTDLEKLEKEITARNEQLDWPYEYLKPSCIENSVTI
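Purified human 12hLO (150 nM final) in 25 mM Hepes, 0.01% Triton X-100, pH 7.0 was preincubated 15 min at room temperature with compound. Then 40 uM arachidonic acid was added, 30 min. Hydroperoxide was read by Fe-XO absorbance ratio 573/405 nm.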
* marks the source's active call; other numbers are inactive results; i = inactive; ? = inconclusive; . = no result given; [ ] = another dose, or the depositor's remark. Sampled rows, rich in hits. Any-hit rate of the full collection: about 5.8%. Unless noted, calls come from the whole dose curve; as a rule, active = well fitted curve in the direction sought with a large enough effect; inconclusive = small, poorly fitted or top-dose-only effect, or another doubt; inactive = no such curve, though single readings can be large; an effect the other way counts as inactive or inconclusive. Potency is the fitted concentration of half-maximal effect.

SMILES	MCF10A rereplic	KB-3-1 cytotox	KB-V1 cytotox	SW480 rereplic	PINK1 expr mod	ALOX12 inh
C=C(C)Cn1c(NCCCCCC)nc2c1c(=O)[nH]c(=O)n2C	.	.	.	.	.	-46.2%
Cc1ccc(S(=O)(=O)/N=C2/NC(=O)/C(=C\c3ccco3)S2)cc1	4.5%	?	i	-25.0%	-1.8%	?
O=C(CN1CCOCC1)Nc1ncc(Cc2cccc3ccccc23)s1	?	i	13µM*	21.9%	.	1.7%
CCC1(C)Nc2ccccc2C(=O)N1O (stereo unspecified)	?	?	?	?	-0.8%	0.631µM*
COc1ccc(/C=C2\SC(N3CCc4ccccc4C3)=NC2=O)cc1	?	i	?	-5.7%	8.4%	-23.6%
c1ccc(CN2CCC(N3CCC(N4CCCCCC4)CC3)CC2)cc1	?	i	i	?	-2.0%	.
O=C1/C(=C/c2ccc(Br)cc2)Oc2cc(O)ccc21	14.6µM*	i	?	?	?	?
Cc1cc(C)nc(SCC(=O)Nc2ccnc3ccccc23)n1	-6.3%	3.66µM*	4.61µM*	2.8%	0.1%	-3.2%
O=C1c2[nH]nc(-c3ccccc3O)c2C(c2ccc(F)cc2)N1Cc1ccco1 (stereo unspecified)	?	?	6.51µM*	?	-22.3%[38.3 µM]	-26.1%
Cc1ccc(NC(=O)C(c2ccccc2)N2CCN(C(=O)C3CC3)CC2)cc1Cl (stereo unspecified)	.	.	.	.	.	16.0%
C=CC[n+]1c(-c2ccc(Cl)cc2Cl)csc1Nc1ccc(NC(C)=O)cc1	?	?	i	23.1µM*	-1.1%	?
Cc1cc(-n2c(SCC(=O)NCCC3=CCCCC3)nc3n[nH]c(C)c3c2=N)ccc1Cl	20.6µM*	i	i	26.3%	-0.1%	-1.8%
COc1ccc(C(=O)NC(C)c2nnc(SCc3ccc(Cl)c(Cl)c3)n2C)cc1 (stereo unspecified)	-2.6%	i	i	-1.1%	-0.3%[38.3 µM]	3.98µM*
COC(=O)c1cc(-c2ccc(OC)c(OC)c2)c2c(=O)[nH]c(=O)n(C)c2n1	6.51µM*	i	i	29.3%	1.8%	-4.4%
CCS(=O)(=O)c1ccc2oc(SCC(=O)NC34CC5CC(CC(C5)C3)C4)nc2c1	2.9%	i	14.6µM*	-3.7%	-3.1%	-13.5%
COC(=O)/C(=C\Nc1ccc(Cl)cc1Cl)NC(=O)c1ccccc1	17.7%	i	i	3.5%	5.2%	53.3%
CCOc1ccc(/C=N/n2c(C3CCCCC3)n[nH]c2=S)cc1	10.3µM*	i	i	-15.4%	4.6%	?
Cc1ccc(C)c(-c2nn(CC(=O)NCC(F)(F)F)c(=O)c3ccccc23)c1	.	.	.	.	.	33.1%
CN(C)C=NC(=O)c1ccc(N2CCN(c3ncc(C(F)(F)F)cc3Cl)CC2)cc1	14.6µM*	i	i	-1.5%	5.8%	0.0%
O=C(N/N=C/c1ccc2c(c1)OCO2)c1cccc2ccccc12	16.4µM*	?	?	103.0%	14.6%	-6.1%
COc1ccc(Sc2ccc(-c3nc4cnccn4c3NC3CCCCC3)cc2OC)cc1	3.26µM*	?	?	18.4µM*	21.4%	-11.5%
CC1(C)CCCC(C)(C#CCN2CCN(C(c3ccccc3)c3ccccc3)CC2)O1 (stereo unspecified)	.	.	.	.	.	10µM*
O=C1S/C(=C\c2ccc(N3CCOCC3)o2)C(=O)N1Cc1c(F)cccc1Cl	10.8%	i	i	4.3%	?	31.6µM*
CCN(CC)S(=O)(=O)c1ccc2nc(N)sc2c1	.	.	.	.	.	-4.6%
CC1=NN(c2ccc([N+](=O)[O-])cc2)C(=O)/C1=C\N(C)C	-1.5%	?	10.3µM*	-8.4%	2.0%	?
SMILES	MCF10A rereplic	KB-3-1 cytotox	KB-V1 cytotox	SW480 rereplic	PINK1 expr mod	ALOX12 inh
Cc1cccc(SCC(=O)Nc2ccccc2[N+](=O)[O-])c1	4.9%	i	i	4.9%	5.6%	-7.8%
Cc1ccsc1/C=C1\SC(N2CC(C)OC(C)C2)=NC1=O (stereo unspecified)	-37.9%	?	18.4µM*	1.6%	4.9%	-21.5%
CC[N+](C)(CC)CCCOC(=O)C1(c2ccccc2)CCCC1	.	.	.	.	.	20µM*
COc1ccc(-c2csc3nc(-c4ccccc4OC)oc(=O)c23)cc1	20.6µM*	i	i	16.4µM*	-3.0%	-11.4%
Cc1ccc2c(C)c(CCC(=O)Nc3ccccc3Cl)c(=O)oc2c1	.	.	.	.	.	9.5%
Cc1cccc(C(=O)NC(C(=O)Nc2ccccc2N2CCOCC2)C(C)C)c1 (stereo unspecified)	-2.1%	i	i	16.0%	1.0%	-1.6%
c1ccc(CNc2nc3ccccc3[nH]2)cc1	?	i	i	?	3.5%[38.3 µM]	11.2%
CC1=C[C@@H](CN2C(=O)C(C)=C(C)C2=O)[C@H](C(C)C)C[C@H]1Cc1nc2ccccc2[nH]1	.	.	.	.	.	-15.4%[176 µM]
COCCCNCc1cccc2ccccc12	.	.	.	.	.	-53.5%
CCOC(=O)N1CCN(CC(=O)Nc2oc3ccccc3c(=O)c2-c2ccccc2)CC1	.	.	.	.	.	2.8%
COc1ccc2c(C)c(CC(=O)NC3CC(C)(C)NC(C)(C)C3)c(=O)oc2c1OC	.	.	.	.	.	-0.4%
COc1ccc(OC)c(/C=C/c2cc3ccccc3cn2)c1	.	5.17µM*	i	.	.	.
COC(=O)[C@@]1(Cc2ccc(OC)cc2)[C@@H]2C(=CC(=O)[C@H]2CC(=O)C(=O)N2CCCC2)CN1C(=O)c1ccccc1	23.1µM*	9.2µM*	?	?	0.0%	.
COc1cccc(Nc2ncc3nc(CCc4ccccc4)c(=O)n(Cc4cccs4)c3n2)c1	.	.	.	.	28.2µM*	?
CC(C)C[C@H](NC(=O)c1nc[nH]c1C(=O)N1CCN(C(=O)OC(C)(C)C)CC1)C(=O)OC(C)(C)C	?	5.8µM*	i	16.4µM*	2.3%	6.0%
Clc1ccc(/C=N/NC(=Nc2ccccc2)c2ccccn2)c(Cl)c1	?	i	?	-2.1%	25.2%	138.3%
Cc1cccc(/C=C2/S/C(=N/N=C3\CC4CCC3(C)C4(C)C)NC2=O)c1 (stereo unspecified)	?	?	20.6µM*	12.7%	-4.4%	0.2%
COc1ccc(CCNc2oc(Cc3cccc4ccccc34)nc2C#N)cc1OC	5.5%	?	18.4µM*	0.6%	-0.6%	-23.2%
O=C(O)C(c1c[nH]c2ccccc12)N1CCN(Cc2ccc(Cl)cc2Cl)CC1 (stereo unspecified)	.	.	.	.	.	-4.8%
c1ccc(-n2cc(CN3CCCCC3c3ccccn3)nn2)cc1 (stereo unspecified)	.	.	.	.	.	20µM*
Cc1ccc(-n2c(SCC(=O)NC(C)c3cc4ccccc4o3)nnc2N2CCOCC2)cc1 (stereo unspecified)	.	.	.	.	.	0.4%
N#CCCCN1CCCCC1	.	.	.	.	.	4.3%
